Assays:
Assay in all cases: DAPPL (digital affinity profiling via proximity ligation, sequencing); 10 mM Tris-HCl pH 7.5, 50 mM NaCl, 1 mM DTT, 4% glycerol, room temperature, 30 min; GST-TFs on glutathione beads, 16-mer random dsDNA library, 0.1% formaldehyde crosslink after washing; high values mean tight binding
Conditions in all cases: protein: recombinant; tags: N-terminal GST; dsDNA, one strand shown
FLI1 = biological target: T1, FLI1 (Homo sapiens, UniProt Q01543 1-452)
T1 sequence: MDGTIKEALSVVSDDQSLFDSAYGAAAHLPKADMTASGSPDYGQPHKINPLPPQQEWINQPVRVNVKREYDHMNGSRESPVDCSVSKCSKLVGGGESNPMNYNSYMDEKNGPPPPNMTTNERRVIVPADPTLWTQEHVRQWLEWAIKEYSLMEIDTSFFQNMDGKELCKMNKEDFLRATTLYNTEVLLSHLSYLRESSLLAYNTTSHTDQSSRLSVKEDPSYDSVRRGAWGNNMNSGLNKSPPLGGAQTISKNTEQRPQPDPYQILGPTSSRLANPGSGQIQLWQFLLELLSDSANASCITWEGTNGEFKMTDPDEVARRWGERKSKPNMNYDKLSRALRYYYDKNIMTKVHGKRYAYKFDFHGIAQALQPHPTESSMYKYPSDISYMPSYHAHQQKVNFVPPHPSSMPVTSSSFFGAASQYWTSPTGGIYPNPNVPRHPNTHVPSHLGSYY
Procedure, shortened: (§1)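 Beads coated with glutathione captured GST-fused human transcription factors that had been expressed in yeast, and the factors were then given DNA barcodes and pooled with a tag-only sample. The pools were incubated with 200 nmole of a random double-stranded 16-mer DNA library in Tris/NaCl/DTT/glycerol buffer for 30 min at room temperature, washed, crosslinked with 0.1% formaldehyde and proximity-ligated with BsaI/T4 ligase at 37 °C for 1 h. PCR amplification and Illumina NextSeq500 sequencing came last. Binding signal is each hexamer's read frequency for a factor divided by its frequency for the tag-only sample.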

ELK1 = biological target: T2, ELK1 (Homo sapiens, UniProt P19419 1-428)
T2 sequence: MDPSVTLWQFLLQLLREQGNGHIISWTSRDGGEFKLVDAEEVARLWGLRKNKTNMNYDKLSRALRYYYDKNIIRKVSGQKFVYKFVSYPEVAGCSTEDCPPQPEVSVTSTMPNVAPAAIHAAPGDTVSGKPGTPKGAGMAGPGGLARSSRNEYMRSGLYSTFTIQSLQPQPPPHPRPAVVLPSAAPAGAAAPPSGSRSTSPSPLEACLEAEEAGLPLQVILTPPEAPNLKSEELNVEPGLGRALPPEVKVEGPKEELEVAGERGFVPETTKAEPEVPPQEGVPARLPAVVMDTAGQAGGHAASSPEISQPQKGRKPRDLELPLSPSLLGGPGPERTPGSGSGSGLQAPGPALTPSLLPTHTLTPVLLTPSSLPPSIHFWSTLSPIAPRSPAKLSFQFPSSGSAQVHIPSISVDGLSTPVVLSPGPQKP
Procedure, shortened: as §1

GABPA = biological target: T3, GABPA (Homo sapiens, UniProt Q06546 1-454)
T3 sequence: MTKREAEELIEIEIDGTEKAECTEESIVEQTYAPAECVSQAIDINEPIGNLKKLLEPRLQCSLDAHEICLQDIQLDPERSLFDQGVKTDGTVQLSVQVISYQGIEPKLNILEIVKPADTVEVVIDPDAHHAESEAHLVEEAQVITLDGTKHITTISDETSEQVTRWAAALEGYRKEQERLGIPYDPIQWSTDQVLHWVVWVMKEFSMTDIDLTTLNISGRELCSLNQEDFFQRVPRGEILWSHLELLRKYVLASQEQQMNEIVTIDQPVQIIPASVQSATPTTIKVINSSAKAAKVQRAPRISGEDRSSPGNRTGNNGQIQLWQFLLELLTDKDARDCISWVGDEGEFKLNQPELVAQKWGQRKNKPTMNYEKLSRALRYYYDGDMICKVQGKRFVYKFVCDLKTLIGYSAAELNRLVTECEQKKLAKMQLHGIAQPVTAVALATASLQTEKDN
Procedure, shortened: as §1

ERG = biological target: T4, ERG (Homo sapiens, UniProt P11308 1-479)
T4 sequence: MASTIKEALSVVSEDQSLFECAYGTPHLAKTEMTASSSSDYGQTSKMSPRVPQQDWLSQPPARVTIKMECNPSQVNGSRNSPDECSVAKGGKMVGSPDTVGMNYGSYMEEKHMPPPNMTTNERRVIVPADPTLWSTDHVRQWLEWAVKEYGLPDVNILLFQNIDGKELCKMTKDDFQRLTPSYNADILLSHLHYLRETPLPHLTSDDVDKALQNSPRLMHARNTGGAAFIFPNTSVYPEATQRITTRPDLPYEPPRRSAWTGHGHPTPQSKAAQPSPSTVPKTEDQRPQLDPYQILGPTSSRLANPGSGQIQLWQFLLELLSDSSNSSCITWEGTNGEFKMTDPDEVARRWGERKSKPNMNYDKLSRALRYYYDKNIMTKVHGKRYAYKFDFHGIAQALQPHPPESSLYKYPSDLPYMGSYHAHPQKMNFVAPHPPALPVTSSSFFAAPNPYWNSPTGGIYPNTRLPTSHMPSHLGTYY
Procedure, shortened: as §1

ELF1 = ELF1 (Homo sapiens, UniProt P32519 1-619)
Chain of ELF1 (P32519 whole entry): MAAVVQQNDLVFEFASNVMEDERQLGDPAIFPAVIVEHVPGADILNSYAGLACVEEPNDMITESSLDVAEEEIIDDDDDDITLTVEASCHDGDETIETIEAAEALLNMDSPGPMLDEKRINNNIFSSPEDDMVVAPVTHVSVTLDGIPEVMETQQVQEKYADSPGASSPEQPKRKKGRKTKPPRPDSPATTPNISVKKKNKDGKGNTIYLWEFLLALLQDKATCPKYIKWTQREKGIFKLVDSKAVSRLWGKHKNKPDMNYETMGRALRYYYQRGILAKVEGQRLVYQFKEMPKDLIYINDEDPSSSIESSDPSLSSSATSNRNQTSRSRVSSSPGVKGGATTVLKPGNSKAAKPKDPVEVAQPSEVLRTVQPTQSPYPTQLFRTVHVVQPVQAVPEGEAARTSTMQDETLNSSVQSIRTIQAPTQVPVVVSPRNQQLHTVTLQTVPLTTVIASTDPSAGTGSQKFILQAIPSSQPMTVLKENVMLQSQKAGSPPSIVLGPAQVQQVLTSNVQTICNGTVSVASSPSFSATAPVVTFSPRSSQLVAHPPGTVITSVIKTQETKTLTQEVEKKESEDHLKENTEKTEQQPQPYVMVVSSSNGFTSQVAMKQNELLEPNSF
Procedure, shortened: as §1

EHF = biological target: T5, EHF (Homo sapiens, UniProt Q9NZC4 1-300)
T5 sequence: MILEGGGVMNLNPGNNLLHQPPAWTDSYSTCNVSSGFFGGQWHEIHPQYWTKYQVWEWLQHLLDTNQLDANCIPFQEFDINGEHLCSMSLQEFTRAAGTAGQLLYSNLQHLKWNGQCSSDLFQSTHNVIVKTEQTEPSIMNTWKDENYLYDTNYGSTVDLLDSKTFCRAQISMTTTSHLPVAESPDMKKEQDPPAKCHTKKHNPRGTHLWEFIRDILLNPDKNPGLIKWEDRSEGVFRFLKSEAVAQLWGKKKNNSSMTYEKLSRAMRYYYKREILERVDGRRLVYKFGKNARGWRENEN
Procedure, shortened: as §1

SPI1 = SPI1 (Homo sapiens, UniProt P17947 1-270)
Procedure, shortened: as §1

SPIB = SPIB (Homo sapiens, UniProt Q01892 1-262)
Chain of SPIB (Q01892 whole entry): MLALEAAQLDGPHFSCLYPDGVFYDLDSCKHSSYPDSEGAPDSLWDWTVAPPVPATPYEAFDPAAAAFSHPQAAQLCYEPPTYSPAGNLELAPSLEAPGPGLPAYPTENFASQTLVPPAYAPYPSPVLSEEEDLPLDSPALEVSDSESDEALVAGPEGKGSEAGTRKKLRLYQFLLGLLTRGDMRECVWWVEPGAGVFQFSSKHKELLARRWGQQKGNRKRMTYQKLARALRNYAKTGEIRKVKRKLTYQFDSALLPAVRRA
Procedure, shortened: as §1

ELK3 = biological target: T6, ELK3 (Homo sapiens, UniProt P41970 1-407)
T6 sequence: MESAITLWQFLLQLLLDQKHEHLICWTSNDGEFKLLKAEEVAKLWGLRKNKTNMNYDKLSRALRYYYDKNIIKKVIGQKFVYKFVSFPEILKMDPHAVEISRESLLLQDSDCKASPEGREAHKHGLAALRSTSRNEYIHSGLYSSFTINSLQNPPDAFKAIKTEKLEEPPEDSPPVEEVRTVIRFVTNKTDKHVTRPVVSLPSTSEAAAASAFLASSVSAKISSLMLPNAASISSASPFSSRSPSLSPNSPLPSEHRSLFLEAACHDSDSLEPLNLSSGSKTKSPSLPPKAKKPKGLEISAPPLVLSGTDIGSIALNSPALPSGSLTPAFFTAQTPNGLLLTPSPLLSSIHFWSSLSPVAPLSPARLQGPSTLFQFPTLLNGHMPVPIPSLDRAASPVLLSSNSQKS
Procedure, shortened: as §1

Row | Sequence | binding signal (FLI1) | binding signal (ELK1) | binding signal (GABPA) | binding signal (ERG) | binding signal (ELF1) | binding signal (EHF) | binding signal (SPI1) | binding signal (SPIB) | binding signal (ELK3)
1 | AACTGG | 1.22 fold enrichment (6-mer frequency, TF over GST control) | 1.22 fold enrichment (6-mer frequency, TF over GST control) | 1.29 fold enrichment (6-mer frequency, TF over GST control) | 1.31 fold enrichment (6-mer frequency, TF over GST control) | 1.27 fold enrichment (6-mer frequency, TF over GST control) | 1.17 fold enrichment (6-mer frequency, TF over GST control) | 1.31 fold enrichment (6-mer frequency, TF over GST control) | 1.25 fold enrichment (6-mer frequency, TF over GST control) | 1.28 fold enrichment (6-mer frequency, TF over GST control)
2 | CCCTTA | 1.29 fold enrichment (6-mer frequency, TF over GST control) | 1.24 fold enrichment (6-mer frequency, TF over GST control) | 1.24 fold enrichment (6-mer frequency, TF over GST control) | 1.28 fold enrichment (6-mer frequency, TF over GST control) | 1.3 fold enrichment (6-mer frequency, TF over GST control) | 1.32 fold enrichment (6-mer frequency, TF over GST control) | 1.31 fold enrichment (6-mer frequency, TF over GST control) | 1.35 fold enrichment (6-mer frequency, TF over GST control) | 1.25 fold enrichment (6-mer frequency, TF over GST control)
3 | ATGCGA | 1.18 fold enrichment (6-mer frequency, TF over GST control) | 1.27 fold enrichment (6-mer frequency, TF over GST control) | 1.24 fold enrichment (6-mer frequency, TF over GST control) | 1.21 fold enrichment (6-mer frequency, TF over GST control) | 1.26 fold enrichment (6-mer frequency, TF over GST control) | 1.23 fold enrichment (6-mer frequency, TF over GST control) | 1.19 fold enrichment (6-mer frequency, TF over GST control) | 1.12 fold enrichment (6-mer frequency, TF over GST control) | 1.14 fold enrichment (6-mer frequency, TF over GST control)
4 | ATAATA | 1.13 fold enrichment (6-mer frequency, TF over GST control) | 1.07 fold enrichment (6-mer frequency, TF over GST control) | 1.18 fold enrichment (6-mer frequency, TF over GST control) | 1.17 fold enrichment (6-mer frequency, TF over GST control) | 1.23 fold enrichment (6-mer frequency, TF over GST control) | 1.24 fold enrichment (6-mer frequency, TF over GST control) | 1.18 fold enrichment (6-mer frequency, TF over GST control) | 1.18 fold enrichment (6-mer frequency, TF over GST control) | 1.11 fold enrichment (6-mer frequency, TF over GST control)
5 | GATCTT | 1.29 fold enrichment (6-mer frequency, TF over GST control) | 1.33 fold enrichment (6-mer frequency, TF over GST control) | 1.32 fold enrichment (6-mer frequency, TF over GST control) | 1.35 fold enrichment (6-mer frequency, TF over GST control) | 1.23 fold enrichment (6-mer frequency, TF over GST control) | 1.22 fold enrichment (6-mer frequency, TF over GST control) | 1.19 fold enrichment (6-mer frequency, TF over GST control) | 1.36 fold enrichment (6-mer frequency, TF over GST control) | 1.29 fold enrichment (6-mer frequency, TF over GST control)
6 | TACTAC | 1.29 fold enrichment (6-mer frequency, TF over GST control) | 1.35 fold enrichment (6-mer frequency, TF over GST control) | 1.31 fold enrichment (6-mer frequency, TF over GST control) | 1.24 fold enrichment (6-mer frequency, TF over GST control) | 1.39 fold enrichment (6-mer frequency, TF over GST control) | 1.36 fold enrichment (6-mer frequency, TF over GST control) | 1.2 fold enrichment (6-mer frequency, TF over GST control) | 1.41 fold enrichment (6-mer frequency, TF over GST control) | 1.2 fold enrichment (6-mer frequency, TF over GST control)
7 | AAACGC | 1.24 fold enrichment (6-mer frequency, TF over GST control) | 1.17 fold enrichment (6-mer frequency, TF over GST control) | 1.28 fold enrichment (6-mer frequency, TF over GST control) | 1.34 fold enrichment (6-mer frequency, TF over GST control) | 1.27 fold enrichment (6-mer frequency, TF over GST control) | 1.25 fold enrichment (6-mer frequency, TF over GST control) | 1.22 fold enrichment (6-mer frequency, TF over GST control) | 1.22 fold enrichment (6-mer frequency, TF over GST control) | 1.15 fold enrichment (6-mer frequency, TF over GST control)

From article PMC7862700, “An all-to-all approach to the identification of sequence-specific readers for epigenetic DNA modifications on cytosine”
